This note sets out measurements from paper PMC4336329 (PLoS ONE, 2015).

Each structure is given as a SMILES string. About 14,000 (4.5%) of roughly 310,000 compounds showed an effect of 50% or more. Effects have a minus sign here. The sample holds strong results, similar compounds and a random draw of the others, so the mix is not that of the screen.
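Note: peak tail current of the secondary pulse compared with the same well before compound.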

Sequence of human ether-à-go-go-related gene (hERG) potassium channel (Q12809 whole entry, looked up): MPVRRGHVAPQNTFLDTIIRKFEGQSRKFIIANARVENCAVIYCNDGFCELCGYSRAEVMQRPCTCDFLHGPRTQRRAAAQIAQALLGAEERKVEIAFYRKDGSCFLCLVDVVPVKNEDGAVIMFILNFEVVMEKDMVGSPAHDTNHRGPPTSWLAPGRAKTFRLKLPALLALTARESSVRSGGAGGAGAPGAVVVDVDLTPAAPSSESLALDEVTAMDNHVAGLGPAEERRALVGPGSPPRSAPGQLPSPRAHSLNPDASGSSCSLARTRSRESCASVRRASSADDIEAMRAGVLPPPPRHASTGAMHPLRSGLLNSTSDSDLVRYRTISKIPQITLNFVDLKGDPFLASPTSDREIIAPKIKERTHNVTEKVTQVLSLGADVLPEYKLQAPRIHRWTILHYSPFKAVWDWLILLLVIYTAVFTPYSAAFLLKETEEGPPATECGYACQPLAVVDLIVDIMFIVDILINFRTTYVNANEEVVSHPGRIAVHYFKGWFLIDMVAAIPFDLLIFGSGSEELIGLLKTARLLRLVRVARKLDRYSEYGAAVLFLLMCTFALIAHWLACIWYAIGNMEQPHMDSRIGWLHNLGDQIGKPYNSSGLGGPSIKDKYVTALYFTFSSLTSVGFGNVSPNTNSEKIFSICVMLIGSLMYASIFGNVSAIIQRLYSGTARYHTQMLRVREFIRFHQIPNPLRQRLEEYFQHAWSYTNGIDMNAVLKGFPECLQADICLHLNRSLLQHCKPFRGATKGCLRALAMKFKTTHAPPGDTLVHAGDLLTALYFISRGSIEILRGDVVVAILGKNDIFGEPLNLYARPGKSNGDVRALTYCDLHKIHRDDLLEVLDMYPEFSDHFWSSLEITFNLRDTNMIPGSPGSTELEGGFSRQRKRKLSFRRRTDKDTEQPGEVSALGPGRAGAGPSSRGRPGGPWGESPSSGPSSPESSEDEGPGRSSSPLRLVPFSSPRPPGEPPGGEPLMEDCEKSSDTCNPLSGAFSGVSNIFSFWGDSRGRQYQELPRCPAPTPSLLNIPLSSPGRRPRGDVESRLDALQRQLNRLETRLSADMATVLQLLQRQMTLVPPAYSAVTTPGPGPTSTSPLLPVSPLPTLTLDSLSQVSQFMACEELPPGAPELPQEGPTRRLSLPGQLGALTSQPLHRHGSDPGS

This assay concerns the target human ether-à-go-go-related gene (hERG) potassium channel (human, UniProt Q12809). The experiment in a line: primary screen, population patch clamp on CHO cells stably expressing hERG; higher = less effect of the substance.
Turning to `Cc1ccc2c(c1)cc(CN(Cc1ccco1)C(=O)N1CCOCC1)c1nnnn12`, the “hERG current change (%, negative = inhibition) at 10uM” value was -14.7%.
The figure for `CCN(C(=O)Cn1nc(C)c([N+](=O)[O-])c1C)C1CCS(=O)(=O)C1` (stereo not shown) is 24.1%; for `Cc1ccc(Oc2nc3ccccc3n3cccc23)cc1` it is -10.1%; for `Cc1nn(Cc2ccccc2)c(Cl)c1C(=O)OCC(=O)NC(=O)NC12CC3CC(CC(C3)C1)C2` it is 11.5%.
With `O=C(O)C(=O)O.O=C(c1cccs1)N1CCN(Cc2ccncc2)CC1`, the “hERG current change (%, negative = inhibition) at 10uM” value was -5.94%.
In the case of `O=C(NCc1ccccc1)C(=O)NCC1OCCN1S(=O)(=O)c1ccc2c(c1)OCCO2` (stereo not shown), the “hERG current change (%, negative = inhibition) at 10uM” value came out at -3.14%.
In the case of `COc1ccccc1N1CCN(C(=O)c2sc3nc(-c4ccccc4)cn3c2C)CC1`, the “hERG current change (%, negative = inhibition) at 10uM” value is on record as -35%.
Turning to `C/C(=N\NC(=O)c1ccco1)c1ccc(NC(=O)c2cccs2)cc1`, the “hERG current change (%, negative = inhibition) at 10uM” value is 5.09%.
For `CN=c1scc(-c2ccccc2F)n1/N=C(\C)c1cccnc1`, the “hERG current change (%, negative = inhibition) at 10uM” value was found to be -28.9%.
As to `COc1cc2c(cc1OC)C(C(=O)N1CCN(c3ccccc3)CC1)C(c1cccs1)N(C)C2=O` (stereo not shown), the “hERG current change (%, negative = inhibition) at 10uM” value is reported as -68.1%.
The figure for `O=C(c1ccco1)N1CCN(Cc2cc(=O)oc3cc(O)ccc23)CC1` is -69.3%; for `CCCc1cc(=O)[nH]c(SCC(=O)c2cc(C)n(CC(F)(F)F)c2C)n1` it is 7.55%; for `COc1ccc(NC(=O)C23CC4CC(C2)CC(n2cnc(Br)n2)(C4)C3)c(C)c1` it is -9.06%.
Consider `COc1ccc(NC(=O)C2CCCN(c3cnccn3)C2)c(OC)c1` (stereo not shown), for which the “hERG current change (%, negative = inhibition) at 10uM” value was 21.4%.
In the case of `CC1CCCN(S(=O)(=O)c2ccc3c(c2)c(=O)nc2ccc(Cl)cn23)C1` (stereo not shown), the “hERG current change (%, negative = inhibition) at 10uM” value was -10.5%.
`Cc1nc2c(c3c1[nH]c1ccccc13)C(=O)CC(C)(C)C2`: the “hERG current change (%, negative = inhibition) at 10uM” value is given as -0.41%.
As for `COc1ccc(CNC(=S)Nc2ccc(OC)cc2)cc1`, the “hERG current change (%, negative = inhibition) at 10uM” value is given as 3.09%.
For `O=C1c2ccccc2C(=O)N1CCCn1ccnc1`, the “hERG current change (%, negative = inhibition) at 10uM” value is 17.1%.
Consider `O=C1c2ccccc2S(=O)(=O)N1CC(O)Cn1c2ccccc2c2ccccc21` (stereo not shown), for which the “hERG current change (%, negative = inhibition) at 10uM” value stood at 3.03%.
The figure for `COc1ccccc1NCC(=O)n1nc(C)cc1C` is 29.8%; for `Cc1ccc(S(=O)(=O)N2CCN(S(=O)(=O)N3CCCCCC3)CC2)cc1` it is 20.4%; for `CCOc1ccccc1-c1nnc(SCC(=O)NC2(C#N)CCCC2)o1` it is -19.2%.
On to `O=S(=O)(Nc1ncccn1)c1ccc(NC(=S)N2CCN(Cc3ccc(F)cc3Cl)CC2)cc1`, for which the “hERG current change (%, negative = inhibition) at 10uM” value is reported as 22%.
For `Cc1cc(N2CCCCCC2)nc2ccccc12.O=C(O)C(=O)O`, the “hERG current change (%, negative = inhibition) at 10uM” value was -56.1%.
Regarding `Cc1ccc(C(=O)C2=C(O)C(=O)N(CCCN3CCOCC3)C23C(=O)N(C)c2ccccc23)o1` (stereo not shown), the “hERG current change (%, negative = inhibition) at 10uM” value is 27.9%.
As to `Oc1cccc(Nc2ncnc3ccccc23)c1`, the “hERG current change (%, negative = inhibition) at 10uM” value came to 3.18%.
Consider `O=C(O)c1ccc(-c2nnn(Cc3ccccc3F)n2)cc1`, for which the “hERG current change (%, negative = inhibition) at 10uM” value came out at 58.7%.
For the molecule `O=C(CCN1C(=O)c2ccncc2C1=O)NCc1ccc(Cl)cc1`, the “hERG current change (%, negative = inhibition) at 10uM” value is -51.9%.
Turning to `COc1ccc(CCNC(=O)CSc2ccc(Br)cc2)cc1OC`, the “hERG current change (%, negative = inhibition) at 10uM” value is 23%.
In the case of `Cc1ccc(S(=O)(=O)NCCC(=O)NNC(=O)COc2ccccc2Cl)cc1C` it was -1.77%; in that of `S=C(NCc1ccco1)Nc1cccc(Cl)c1Cl`, -3.13%.
The figure for `Cc1ccc(C(=O)N/C(=C/c2ccc(-c3cccc([N+](=O)[O-])c3)o2)C(=O)NC(C)(C)C)cc1` is -21.9%; for `O=C(c1ccc2c(c1)OCO2)C1CCCN(C2CCN(CCc3ccccc3)CC2)C1` (stereo not shown) it is -69.3%; for `Cc1nnc(C)n1/N=C/c1ccc(-c2ccccc2Cl)o1` it is -11.3%.
Consider `O=C(Nc1ccc(N2CCN(C(=O)c3ccccc3)CC2)cc1)c1cccnc1`, for which the “hERG current change (%, negative = inhibition) at 10uM” value is listed as -1.77%.
For `CCOc1c(Cl)cc(/C=C/C(=O)N(CC)CC(=O)NCc2cccs2)cc1OC`, the “hERG current change (%, negative = inhibition) at 10uM” value is listed as -55.4%.
Turning to `COCCn1c(-c2ccccc2)nc(=S)c2c1CC(C)(C)OC2`, the “hERG current change (%, negative = inhibition) at 10uM” value is reported as -11.5%.
As for `COc1ccc(CCNC(=O)c2cccc3ccccc23)cc1OC`, the “hERG current change (%, negative = inhibition) at 10uM” value is 7.77%.
Consider `O=S(=O)(c1ccc2c(c1)CCN2)N1CCOCC1`, for which the “hERG current change (%, negative = inhibition) at 10uM” value is given as -2.2%.
With `CCOC(=O)c1cnc2ccccc2c1Nc1cc(C(=O)O)ccc1C`, the “hERG current change (%, negative = inhibition) at 10uM” value was 14.9%.
`CC(=O)c1ccc(S(=O)(=O)N2CCC3(CC2)CC(=O)c2ccccc2O3)cc1`: the “hERG current change (%, negative = inhibition) at 10uM” value was -42.6%.
With `O=C(Nc1ccc(N2CCN(C(=O)c3ccccc3)CC2)c(Cl)c1)c1ccc(Br)o1`, the “hERG current change (%, negative = inhibition) at 10uM” value was -58.2%.
On to `Cn1c(=O)[nH]c(=O)c2c1nc(N1CCN(Cc3ccccc3)CC1)n2CCSc1ncccn1`, for which the “hERG current change (%, negative = inhibition) at 10uM” value is -25.7%.
As for `CCNS(=O)(=O)c1ccc(CCC(=O)N2CCN(c3ccccc3)CC2)cc1`, the “hERG current change (%, negative = inhibition) at 10uM” value is listed as -16.8%.
Regarding `CC(NCc1cccc(OCc2ccccc2)c1)C(O)c1ccccc1.Cl` (stereo not shown), the “hERG current change (%, negative = inhibition) at 10uM” value is -50.9%.
Consider `COc1ccc(-c2sc(Nc3ccccc3)n[n+]2-c2ccccc2)cc1Br.[Cl-]`, for which the “hERG current change (%, negative = inhibition) at 10uM” value was -48.7%.
Take `COc1c(C)cc(C(=O)C2CCCN(C(=O)/C=C/c3ccccn3)C2)cc1C` (stereo not shown): the “hERG current change (%, negative = inhibition) at 10uM” value is -15.8%.
As to `CCOC(=O)c1ccc(NC(=S)N(CCCN(CC)CC)Cc2ccco2)cc1`, the “hERG current change (%, negative = inhibition) at 10uM” value was -76.7%.
Take `O=[N+]([O-])c1ccc(N2CCN(c3ccccc3O)CC2)cc1`: the “hERG current change (%, negative = inhibition) at 10uM” value is recorded as -0.173%.
With `CCOc1ccc(CN2CCN(Cc3ccc(C)o3)CC2CCO)cc1` (stereo not shown), the “hERG current change (%, negative = inhibition) at 10uM” value was -104%.
For `COc1ccc(C(=O)Cc2ccc(OC)c(OC)c2)c(OC)c1`, the “hERG current change (%, negative = inhibition) at 10uM” value was -0.547%.
In the case of `COc1ccc(-c2noc(N3CCC(C(=O)NCc4ccc(F)cc4)CC3)n2)cc1`, the “hERG current change (%, negative = inhibition) at 10uM” value is reported as -20.4%.
`CCOC(=O)c1c(C)[nH]c(C=O)c1Cc1cccc(Cl)c1`: the “hERG current change (%, negative = inhibition) at 10uM” value is 6.47%.
With `COc1ccc2ccccc2c1CNCc1ccc(C)cc1.O=C(O)C(=O)O`, the “hERG current change (%, negative = inhibition) at 10uM” value is given as -69.7%.
The figure for `COc1ccccc1N1CCN(CCC(=O)Nc2cccc(Cl)c2)CC1.Cl` is -62.8%; for `CN(Cc1c(O)ccc2c1oc(=O)c1ccccc12)C1CCCCC1` it is -42.8%.
The figure for `CC(Oc1cccc(Cl)c1)C(=O)Nc1nc(-c2ccccn2)cs1` (stereo not shown) is 4.19%; for `COc1ccc(NC(=O)CN(C)Cc2cccs2)cc1Cl` it is -15.7%.
On to `CCOCCCn1c(SCC(=O)Nc2ccc(NC(C)=O)cc2)nc2ccccc2c1=O`, for which the “hERG current change (%, negative = inhibition) at 10uM” value was 7.29%.
On to `CCC/C(=N\NC(=O)CNC(=O)c1ccc(Cl)cc1)c1ccccc1`, for which the “hERG current change (%, negative = inhibition) at 10uM” value is reported as -1.56%.
The figure for `O=C(NCCN1CCN(c2ccccc2F)CC1)c1cccn2c(=O)c3ccccc3nc12` is -71.5%; for `Brc1nnc2n1-c1ccccc1Sc1ccccc1-2` it is -71.8%.
As to `CCN(CC)CCNC(=O)CSc1c2c(nc3cc(Cl)ccc13)CCCC2`, the “hERG current change (%, negative = inhibition) at 10uM” value is recorded as -64.1%.
For the molecule `Cc1cc(C)cc(NC(=O)C2CCN(S(=O)(=O)c3ccc4c(c3)NC(=O)C(C)S4)CC2)c1` (stereo not shown), the “hERG current change (%, negative = inhibition) at 10uM” value is 8.79%.
As for `CC(C)CCN1C(Nc2ccccc2)=NC[C@@H]1Cc1ccccc1`, the “hERG current change (%, negative = inhibition) at 10uM” value was -47.9%.
The figure for `O=C(NN1C(=O)c2cc(Br)ccc2NC1c1ccccc1Cl)c1ccncc1` (stereo not shown) is 8.83%; for `Cc1ccc(NC(=S)NC2CC3CCC(C2)N3Cc2ccco2)cc1C` (stereo not shown) it is -36.1%; for `COc1ccccc1C(=O)Nc1ccccc1N1CCCCC1` it is -22.4%.
The figure for `CCCn1ncc(CN2CCC(n3nccc3NC(=O)c3ccccc3OC)CC2)c1C` is -79.2%; for `Cc1nc2ccccc2c(=O)n1CCCn1ccnc1` it is -17%.
Regarding `Cc1nc(N2CCN(C)CC2)c2c3c(sc2n1)CCCC3`, the “hERG current change (%, negative = inhibition) at 10uM” value is listed as -11.4%.
In the case of `Cc1ccn2c(NCc3ccc4c(c3)OCO4)c(-c3ccc(O)cc3)nc2c1` it was -11.6%.
In the case of `Cc1cccc(C(=O)OCC(=O)c2c(N)n(CC(C)C)c(=O)n(C)c2=O)c1[N+](=O)[O-]`, the “hERG current change (%, negative = inhibition) at 10uM” value is given as -29.1%.
`CC(C)Cn1cnc2c(c1=N)C(c1ccccc1)C1=C(CC(C)(C)CC1=O)O2` (stereo not shown): the “hERG current change (%, negative = inhibition) at 10uM” value is listed as -38.8%.
In the case of `CC(C)CCN1CCN(C2CCN(c3ccc4c(c3)OCO4)CC2)CC1CCO` (stereo not shown) it was -17.6%; in that of `CCOc1ccc(NC(=O)CSc2nc(=O)n(CCN3CCOCC3)c3c2CCCC3)cc1`, -28.1%.
For `O=C(O)Cn1c(=O)c2c(c3ccccc31)CCC2`, the “hERG current change (%, negative = inhibition) at 10uM” value stood at 11.9%.
For `COc1ccccc1CNC(=O)C1COc2ccccc2O1` (stereo not shown), the “hERG current change (%, negative = inhibition) at 10uM” value is -15.1%.
`Cc1ccc(N2CC(C(=O)Nc3ccccc3C(=O)NC3CCCCC3)CC2=O)cc1` (stereo not shown): the “hERG current change (%, negative = inhibition) at 10uM” value was -5.81%.
The figure for `NC(=O)C1CCN(S(=O)(=O)Cc2ccccc2Cl)CC1` is 14.8%.
Consider `Cc1cc(C)c(C)c(S(=O)(=O)N2CCN(CC(=O)Nc3ccc([N+](=O)[O-])cc3)CC2)c1C`, for which the “hERG current change (%, negative = inhibition) at 10uM” value is 15.4%.
Consider `Brc1ccc(OCCN2CCOCC2)cc1`, for which the “hERG current change (%, negative = inhibition) at 10uM” value came to 4.54%.
As to `Cc1ccc(-n2ncc3c2CC(C)(C)CC3NC(=O)CCCN2CCCC2=O)cc1` (stereo not shown), the “hERG current change (%, negative = inhibition) at 10uM” value was -1.21%.
For `C=CCn1c(N2CCN(c3ccc(OC)cc3)CC2)nc2c1c(=O)[nH]c(=O)n2C`, the “hERG current change (%, negative = inhibition) at 10uM” value was -24.6%.
For the molecule `CCOC(=O)C1(Cc2ccc(Cl)cc2)CCN(C(=O)c2ccoc2)CC1`, the “hERG current change (%, negative = inhibition) at 10uM” value is -49.4%.
With `COc1ccc(CNC(=O)Cn2nnc(-c3ccc(NC(=O)C4CCCCC4)cc3)n2)cc1`, the “hERG current change (%, negative = inhibition) at 10uM” value is given as 14%.
In the case of `C=CCNC(=S)N1CCN(CCN=CC2=C(O)CC(c3ccco3)CC2=O)CC1` (stereo not shown) it was -25.8%; in that of `Cc1ccc(S(=O)(=O)Nc2c(NC3CCCCC3)c3ccccc3oc2=O)cc1`, -33.9%.
